± gives the standard deviation of the averaged measurements.

The test system of this experiment is Caenorhabditis elegans N2. Description: egg-laying rate relative to DMSO control (M9 buffer background) (fraction of control); higher = more egg-laying. Particulars: 60 µM, 1 h. The method, then: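 About 20 young-adult wild-type C. elegans (N2) per well in 96-well plates were exposed to 60 uM compound for 1 h at room temperature, either in M9 buffer (to find stimulators) or in 12.3 mM serotonin + 7.7 mM nicotine (NS, to find inhibitors). Eggs per worm per hour were counted by automated imaging and normalised to the mean of proximal DMSO control wells. Values average the primary screen and two retests of the worm-active (wactive) Egl modulators.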
Take `Cc1ccccc1C(=O)NCCSC1CCCCC1` [wact-494]: the egg-laying rate was found to be 1.03 ± 0.24.

`c1csc(-c2cnc3ccccc3n2)c1` [wact-21] showed an egg-laying rate of 4.69 ± 1.8.

`O=[N+]([O-])c1ccc(N2CCN(CC3CCCCC3)CC2)cc1` [wact-45] came in with an egg-laying rate of 4.22 ± 1.8.

Regarding `c1ccc(CSc2nnc(-c3ccccc3)o2)cc1` [wact-38], the egg-laying rate amounted to 8.44 ± 0.94.

`CCOc1ccc(C(=O)c2cccs2)cc1` [wact-471]: the egg-laying rate was 2.49 ± 2.2.

`O=C1CC(N2CCN(c3ccc([N+](=O)[O-])cc3)CC2)C(=O)N1c1ccccc1F` (stereo not given) [wact-56] displayed an egg-laying rate of 2.24 ± 0.45.

Turning to `Cc1ccc(-c2cnc(-c3ccncc3)o2)cc1` [wact-23], the egg-laying rate was 3.94 ± 1.5.

As to `O=[N+]([O-])c1ccc(-n2ccc3ccccc32)cc1` [wact-213], the egg-laying rate is 2.13 ± 1.5.

On to `Ic1cccc(-c2nnc(-c3ccccc3)o2)c1` [wact-51], for which the egg-laying rate amounted to 2.92 ± 1.6.

Regarding `O=[N+]([O-])c1ccc(N2CCc3ccccc3C2)nc1` [wact-421], the egg-laying rate worked out at 1.83 ± 0.59.

For `CCSc1nnc(-c2ccc(Cl)cc2Cl)o1` [wact-4], the egg-laying rate worked out at 4.56 ± 1.9.

In turn, `O=C(Nc1cccc(Cl)c1)N1CCN(c2ccc([N+](=O)[O-])cc2)CC1` [wact-31] returned an egg-laying rate of 2.02 ± 0.75.

In turn, `O=[N+]([O-])c1ccc(N2CCN(CC3CC=CCC3)CC2)cc1` (stereo not given) [wact-47] gave an egg-laying rate of 10.6 ± 6.3.

In turn, `O=C(Nc1ccc(I)cc1)c1ccco1` [wact-27] gave an egg-laying rate of 3.06 ± 1.5.

As for `CCC1CCC(N2CCN(c3ccc([N+](=O)[O-])cc3)CC2)CC1` (stereo not given) [wact-6], the egg-laying rate came to 7.85 ± 2.4.

In turn, `COc1ccc(C=Cc2ccccn2)cc1` [wact-622] showed an egg-laying rate of 1.19 ± 0.28.

For `O=[N+]([O-])c1ccc(N2CCN(CC3CC4C=CC3C4)CC2)cc1` (stereo not given) [wact-46], the egg-laying rate worked out at 11 ± 6.7.

Compound `Cc1ccn2cc(-c3ccc(F)cc3)nc2c1` [wact-436] showed an egg-laying rate of 1.94 ± 0.73.

Take `CCc1ccc(-c2cn3ccsc3n2)cc1` [wact-434]: the egg-laying rate was 1.53 ± 0.93.

As for `Brc1cccc(-c2cn3ccccc3n2)c1` [wact-435], the egg-laying rate came out at 0.576 ± 0.34.

`CCCCOC(=O)Nc1ccc([N+](=O)[O-])cc1` [wact-419] came in with an egg-laying rate of 2.9 ± 0.58.

Consider `O=[N+]([O-])c1ccc(CSc2ccc(Cl)cc2)cc1` [wact-3], for which the egg-laying rate turned out to be 2.13 ± 0.22.

With `Cc1ccccc1C(=O)NCCc1ccccc1` [wact-406], the egg-laying rate came to 0.741 ± 0.36.

Compound `Fc1ccc(-c2cn3ccsc3n2)cc1` [wact-433] had an egg-laying rate of 3.02 ± 1.1.

As for `Clc1ccc(-c2cn3ccsc3n2)cc1` [wact-1], the egg-laying rate was found to be 1.94 ± 0.54.
